From PubChem BioAssay
Only some compounds are listed: those with a hit (about 2.5% of all), similar ones and a draw of the others.
MEKK2mut PB1 HTS – signal of MEK5 binding to mutant human MEKK2 PB1 domain; bead flow cytometry, Alexa488-MEK5 binding to MEKK2 mutant; percent response, % at 10 µM; hit rate 0.35% among 290,000; in the data active = percent response above about 24%, passing the limit was not always enough
UBC13 polyUb – human UBC13 polyubiquitination inhibition | inhibition, % at 20 µM | UBC13 polyubiquitin chain formation, TR-FRET | AID 485273 | P61088 | hit rate 0.47% among 330,000; in the data active = inhibition above about 45%, passing the limit was not always enough
Rce1 inh – blocks yeast Ras-converting enzyme | Q03530 | yeast membranes, quenched prenylated peptide cleavage fluorescence | calls only | hit rate 0.27% among 290,000 | AID 2563;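 active = fall in fluorescence gain of 50% or more versus controls, with final raw signal at or below 3038400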;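 also: plate controls were neutral control wells for no effect and wells lacking membranes for full effect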
MEKK3 PB1 HTS – MEKK3-MEK5 PB1 interaction, increase or decrease; Q99759; bead-based flow cytometry, Alexa488-MEK5 binding to MEKK3; actives lie on both sides; 0 = blocked by unlabeled MEK5, 100 = vehicle; binding response (% of control), % at 10 µM; hit rate 1.4% among 290,000;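 active = binding response more than 3 SD above or below the average of its plate-row segment, actives on both sides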;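 also: Alexa488 bead fluorescence after subtracting the streptavidin-only scavenger bead signal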
Target sequence (Q99759 whole entry, looked up): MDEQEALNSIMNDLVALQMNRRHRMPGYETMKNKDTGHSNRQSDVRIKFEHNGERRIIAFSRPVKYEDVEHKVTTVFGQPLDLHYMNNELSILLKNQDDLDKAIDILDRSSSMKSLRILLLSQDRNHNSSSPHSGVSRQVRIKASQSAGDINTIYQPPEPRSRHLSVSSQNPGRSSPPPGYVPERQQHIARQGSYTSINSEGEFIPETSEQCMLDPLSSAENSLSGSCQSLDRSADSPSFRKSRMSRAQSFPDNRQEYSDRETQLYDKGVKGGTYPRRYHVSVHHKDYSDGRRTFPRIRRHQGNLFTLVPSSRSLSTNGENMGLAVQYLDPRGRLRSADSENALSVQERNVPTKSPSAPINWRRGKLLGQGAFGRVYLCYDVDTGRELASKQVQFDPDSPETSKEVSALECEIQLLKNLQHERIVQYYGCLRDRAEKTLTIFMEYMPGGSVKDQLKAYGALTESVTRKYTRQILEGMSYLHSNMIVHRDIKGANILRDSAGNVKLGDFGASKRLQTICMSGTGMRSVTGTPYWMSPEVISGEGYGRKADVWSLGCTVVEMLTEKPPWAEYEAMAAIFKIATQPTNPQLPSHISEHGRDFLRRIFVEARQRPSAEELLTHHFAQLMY
MEKK2wt PB1 HTS – raises or lowers MEK5 binding to wildtype human MEKK2 PB1 domain; bead flow cytometry, Alexa488-MEK5 binding to MEKK2 WT; actives lie on both sides; hit rate 1.1% among 290,000; binding response (% of control), % at 10 µM; AID 1531; in the data active = binding response below about 67% or above about 130%
MEKK2wt confirm – raises or lowers MEK5 binding to wildtype human MEKK2, retest; shares compounds with MEKK3 PB1 HTS; bead flow cytometry, Alexa488-MEK5 binding to MEKK2 WT; actives lie on both sides; binding response (% of control), % at 10 µM; hit rate 2.4% among 5,900; AID 1892; in the data active = binding response below about 16% or above about 210%; inactive = in between
MEKK2mut-MEK5 – signal of MEK5 binding to mutant human MEKK2, retest; shares compounds with MEKK3 PB1 HTS; bead flow cytometry, Alexa488-MEK5 binding to MEKK2 mutant; percent response, % at 10 µM; hit rate 2% among 5,900; in the data active = percent response mostly above about 71%, no sharp cut-off; inactive = mostly below about 38%;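 also: higher means compound restores mutant binding toward wildtype level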
MEKK3 confirm – MEKK3-MEK5 PB1 inhibition, single concentration confirmation. shares compounds with MEKK3 PB1 HTS. bead flow cytometry, Alexa488-MEK5 binding to MEKK3; active compounds read low. binding response (% of control), % at 10 µM. hit rate 1.8% among 5,900. AID 1894;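 active = binding response below 72% of control, or above a set upper limit, though filed actives all read lower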;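 also: 100% = DMSO only wells and 0% = binding blocked by excess unlabeled MEK5; lower values mean stronger disruption of MEK5 binding to MEKK3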
An asterisk follows results filed as active; i = inactive; . = no result given; [ ] = another dose, or the depositor's remark.

SMILES | MEKK2mut PB1 HTS | UBC13 polyUb | Rce1 inh | MEKK3 PB1 HTS | MEKK2wt PB1 HTS | MEKK2wt confirm | MEKK2mut-MEK5 | MEKK3 confirm
CCn1c(SCC(=O)O)nc2sc3c(c2c1=O)CCC3 | -9 | -4 | i | 1.0*[inhibitor] | -1.0*[inhibitor] | 96 | -6 | 101
CC(C)CN(C(=O)COC(=O)c1ccc(Br)o1)c1c(N)n(Cc2ccccc2)c(=O)[nH]c1=O | . | 0 | i | . | . | . | . | .
CC#CCN1c2ccccc2[C@]23C[C@@H](C(=O)OC)N(C(=O)c4cc(C)oc4C)C2=NC(C(=O)OC)=C(C(=O)OC)[C@H]13 | 1 | -102 | i | 101 | 92 | . | . | .
COc1ccc(C(OC(=O)c2ccco2)C(=O)NC(C)(C)C)cc1 (stereo unspecified) | 6 | 11 | i | 139* | 120 | 98 | -6 | 101
COc1ccc(C(=O)N/C(=C\c2cc(OC)c(OC)cc2[N+](=O)[O-])C(=O)NCC(=O)O)cc1 | -2 | -9 | i | 104 | 98 | . | . | .
C=CCNC(=O)c1cc2cccc(OC)c2oc1=O | 0 | -7 | i | 128* | 113 | 114 | 8 | 109
Cc1ccc(Nc2cc(C)nc(N3CCOCC3)n2)cc1 | 7 | 8 | i | 101 | 100 | . | . | .
CN(C)CCCN(C(=O)COc1ccccc1)c1nc2ccc(Cl)cc2s1 | 32 | 19 | i | 105 | 167* | 154 | 20 | 106
COc1ccc(-n2nc(C(=O)NCC(=O)NCCCN3CCCCCC3)c3ccccc3c2=O)cc1Cl | 28 | 25 | i | 102 | 149* | 156 | 32 | 102
Cc1cccc(C(=O)N(Cc2nc3ccccc3c(=O)[nH]2)C2CCCCC2)c1 | -1 | 2 | i | 74*[inhibitor] | 94 | 100 | 9 | 102
Cc1nc(P(=O)(c2ccccc2)c2ccccc2)c(N2CCOCC2)o1 | 9 | -1 | i | 131* | 123 | 91 | -7 | 94
CCCCOc1ccc(N2C(=O)CC(NCCc3ccc(S(N)(=O)=O)cc3)C2=O)cc1 (stereo unspecified) | 5 | 7 | i | 122* | 119 | 111 | 7 | 105
CCN(CC)S(=O)(=O)c1cccc(NC(=O)Nc2cccc(C(F)(F)F)c2)c1 | 20 | 7 | i | 102 | 219* | 183 | 45 | 104
CC1=CC2=NC(=O)CC(C)(C(=O)N(CC(=O)NC3CCCC3)Cc3ccc(Cl)cc3)N2C=C1 (stereo unspecified) | 0 | 15 | i | 101 | 96 | . | . | .
CCCNCC1C(Oc2ccc(Cl)cc2Cl)C(=O)N1c1cccc(C)c1C (stereo unspecified) | 4 | 20 | i | 136* | 135 | 128 | 12 | 98
Cc1nn(C)cc1CNC(=O)c1cccc(F)c1 | 0 | 14 | i | 107 | 103 | . | . | .
COc1ccc(OC)c(NC(=O)NNC(=O)COc2ccc([N+](=O)[O-])cc2)c1 | 6 | 9 | i | 101 | 106 | . | . | .
O=C(Nc1ccccc1N1CCOCC1)c1cccnc1 | 2 | -7 | i | 128* | 112 | 106 | 0 | 104
Cc1csc2ncnc(NC3CCN(Cc4ccccc4)CC3)c12 | 0 | 5 | i | 101 | 107 | . | . | .
N#C/C(=C/c1ccc(N2CCCCC2)o1)C(=O)Nc1ccc2ccccc2c1 | 206* | . | i | 148* | 210* | 89 | -30 | 92
CCc1ccc(C2=NNC(=Nc3cccc(S(=O)(=O)N(C)C)c3)SC2)cc1 | 0 | -9 | i | 128* | 104 | 101 | -2 | 103
CCCOc1ccc(C(=O)NNC(=S)NC(=O)c2ccccc2)cc1 | 2 | -22 | i | 98 | 103 | . | . | .
CCCCCCCCC1=NCCc2c1[nH]c1ccccc21 | 54* | 26 | i | 99 | 159* | 157 | 25 | 100
CCCCCCC(C)OC(=O)Nc1cccc2ccccc12 (stereo unspecified) | 1 | 5 | i | 70*[inhibitor] | 77 | 91 | -11 | 94
CCCC(C(=O)NC1CCCC1)N(CC1CCCO1)C(=O)c1snc(C(N)=O)c1N (stereo unspecified) | 4 | 22 | i | 97 | 92 | . | . | .
SMILES | MEKK2mut PB1 HTS | UBC13 polyUb | Rce1 inh | MEKK3 PB1 HTS | MEKK2wt PB1 HTS | MEKK2wt confirm | MEKK2mut-MEK5 | MEKK3 confirm
Nc1nc2nn(-c3ccccc3)nc2c(=O)[nH]1 | 10 | 18 | i | 97 | 95 | . | . | .
C=CCN1c2ccccc2[C@]23C[C@@H](C(=O)OC)N=C2NC(C(=O)OC)=C(C(=O)OC)[C@H]13 | 1 | -2 | i | 126 | 150* | 97 | -6 | 98
CC(C)COc1ccc(CSCCNC(=S)Nc2ccccc2)cc1 | 1 | 6 | i | 103 | 108 | . | . | .
CSc1ccc(NC(=O)NCCN2CCc3ccccc3C2)cc1 | -20 | 9 | i | 49*[inhibitor] | 86 | 132 | 17 | 107
CCOC(=O)C1=C(CC)OC(N)=C(C#N)C1c1cccs1 (stereo unspecified) | -14 | -4 | i | 74*[inhibitor] | 76 | 102 | 0 | 108
CC#CCN1c2ccccc2[C@]23C[C@@H](C(=O)OC)N(C(=O)c4ccco4)C2=NC(C(=O)OC)=C(C(=O)OC)[C@H]13 | 3 | 5 | i | 126 | 151* | 95 | -4 | 92
Cn1c(=S)n(CCC(=O)O)c2ccccc21 | -1 | 1 | i | 98 | 96 | . | . | .
CC1CCCN(C(=O)C2CCN(CCCc3ccccc3)CC2)C1 (stereo unspecified) | -5 | 1 | i | 79*[inhibitor] | 98 | 99 | -2 | 94
Cc1ccc(/C=C2\SC(=S)N(C3CCS(=O)(=O)C3)C2=O)o1 (stereo unspecified) | -7 | -30 | i | 89 | 83 | . | . | .
CCC(C)NC(=O)CO/N=C/c1ccccc1OC(F)F (stereo unspecified) | -1 | -9 | i | 97 | 98 | . | . | .
CCOc1cc(CNCc2ccncc2)cc(Br)c1OCc1ccc(F)cc1 | 22 | -10 | i | 108 | 142* | 128 | 22 | 112
CC1(c2ccccc2)NC(=O)N(Cc2ccc([N+](=O)[O-])cc2)C1=O (stereo unspecified) | -1 | -1 | i | 99 | 102 | . | . | .
Cc1onc(C(=O)N2CCN(c3ccccc3F)CC2)c1-c1ccccc1Cl | 1 | 5 | i | 130* | 104 | 99 | 0 | 101
COc1cc(/C=C(\NC(=O)c2ccccc2)C(=O)NCC(=O)O)c([N+](=O)[O-])cc1OC | 0 | -7 | i | 132* | 108 | 109 | 21 | 111
